Results filed as inconclusive are left out. Values without a mark were called inactive. The source made the active and inactive calls. The call rests on the fitted dose curve; in most records, active means well fitted cell-killing curve with a large enough effect in the repeat runs; inconclusive means weak or mixed curves, or effect the other way; inactive means flat fitted curve, though single readings scatter.
Assay: Human pregnane X receptor (PXR) small molecule agonists, qHTS cell viability counter screen (AID 1346977); further: nearly all actives have a fitted effect of over 50% in size
Conditions: PXR-Luc HepG2 viability, CellTiter-Fluor, 24 h; series mostly up to 92.4 µM; activity change, negative = cytotoxicity: at the top concentration
Source text: U.S. Tox21 Program National Center for Advancing Translational Sciences [NCATS] NIH Chemical Genomics Center [NCGC] U.S. Environmental Protection Agency [EPA] National Institutes of Environmental Health Sciences [NIEHS] National Toxicology Program [NTP] U.S. Food and Drug Administration [FDA] Tox21 Assay Overview: The human pregnane X receptor (hPXR) regulates the expression of several drug metabolizing enzymes and induction of these proteins is a major mechanism for developing drug resistance in cancer. One such key enzyme catalyzing the drug metabolism is cytochrome P450 3A4 (CYP3A4). Changes in CYP3A4 expression affect drug metabolism, thereby reducing the therapeutic efficacy and altering toxicological response to a drug and which finally causes adverse drug interaction. To screen Tox21 libraries for compounds that activate hPXR-mediated CYP3A4 gene expression, PXR-Luc HepG2 cells were used. Also cytotoxicity of the compounds was tested in parallel by measuring the cell viability using CellTiter-Fluor assay system in the same wells.
Tox21 Assay Protocol Summary: PXR-Luc HepG2 cells were dispensed at 2,000 per well in 5uL of assay medium containing 5% charcoal-stripped FBS into white solid bottom 1536-well plates (Corning Life Sciences, Corning, NY) using a Multidrop Combi (Thermo Scientific, Waltham, MA) dispenser. The assay plates were incubated at 37 C and 5% CO2 for 5hr, and then 23nL of compounds dissolved in DMSO and positive control were transferred using a Pintool station (Wako, San Diego, CA). The assay plates were incubated at 37C and 5% CO2 for 24hr. For cytotoxicity read, after 23hr incubation at 37C, 1uL CellTiter-Fluor reagent (Promega Corporation, Madison, WI) was added to each well of the assay plates using Flying Reagent Dispenser (FRD, Aurora Discovery, San Diego, CA). After 1hr incubation at 37C and 5% CO2, the fluorescence signal was quantified using a ViewLux plate reader (PerkinElmer, Shelton, CT).
On the % scale 0 is the no-effect control and ±100 the full control effect; potency means the concentration at half of the fitted maximal effect.

| Compound | activity change, negative = cytotoxicity | Potency |
| --- | --- | --- |
| c1ccsc1 | 0.739% |  |
| COC(=O)c1ccccc1OC | 12.3% |  |
| CCCCCCCCCCCCCC[N+](C)(C)Cc1ccccc1 |  | 55.3 µM (active) |
| C=CCCC(=O)/C=C/C1C(C)=CCCC1(C)C (stereo not given) | -3.16% |  |
| CC[N+](CC)(CC)CCOC(=O)C(C1CCCC1)C1CCCC1 | 0.902% [at 42.5 µM] |  |
| Cc1c(C)c2c(c(C)c1O)CC[C@@](C)(CCC[C@H](C)CCC[C@H](C)CCCC(C)C)O2 | 2.96% |  |
| c1ccc(SSc2ccccc2)cc1 | -21.2% |  |
| O=C(O)CCN(C1(C(=O)NO)CCCC1)S(=O)(=O)c1ccc(Oc2ccc(F)cc2)cc1 | 3.45% |  |
| CCOc1ccc2ccccc2c1C(=O)N[C@@H]1C(=O)N2[C@@H]1SC(C)(C)[C@@H]2C(=O)O | 0.781% [at 42.5 µM] |  |
| CC(C)(C)C1CCC(=O)CC1 | -19% |  |
| O=C(O)c1ccc2cc(C(=O)O)ccc2c1 | 10.1% |  |
| CC1=Nc2ccccc2C1(C)C | 0.39% |  |
| CCN(CCN)c1cccc(C)c1 |  | inactive |
| CN1CCN(Cc2cc(-c3ccc4[nH]c(=O)oc4c3)co2)[C@@H](c2ccc(F)cc2)C1 |  | 46.7 µM (active) |
| CCCC(=O)OC(C)(C)Cc1ccccc1 | 6.04% |  |
| CC[C@H](C)COC(=O)/C=C/c1ccc(N=Cc2ccc(OC)cc2)cc1 | -8.68% |  |
| CCCCCCCCCCCCCCCC[N+](C)(C)CC |  | 54.6 µM (active) |
| CCC(C)(CCC(C)C)C(=O)[O][Sn]([CH3])([CH3])[O]C(=O)C(C)(CC)CCC(C)C (stereo not given) | -0.509% |  |
| Cc1nc(-c2ccc(Cl)cc2)oc1COC(C)(C)C(=O)O | 5.77% [at 42.5 µM] |  |
| CN(C)Cc1cc(C(C)(C)C)c(O)c(C(C)(C)C)c1 | 11.4% |  |

| Compound | activity change, negative = cytotoxicity | Potency |
| --- | --- | --- |
| COc1cccc(OC)c1C(=O)O | -0.787% |  |
| O=C(c1ccc(O)c(O)c1)c1ccc(O)cc1O |  | 50.1 µM (active) |
| Nc1cc(Cl)c(O)c(Cl)c1 | -5.35% |  |
| O=C(O)c1cccc(C(F)(F)F)c1 | 14.7% |  |
| [Cl][Pt-2]([Cl])([Cl])[Cl] | 0.372% |  |
| CNc1ccc([N+](=O)[O-])cc1 |  | 43.4 µM (active) |
| CCCCCCCC/C=C\CCCCCCCCN | 0.292% [at 42.5 µM] |  |
| CCCCCCCCCCCC(=O)OCC(C)OC(=O)CCCCC(=O)O (stereo not given) | 3.56% [at 42.5 µM] |  |
| CCCCOC(=O)CO | 7.04% |  |
| CN(C)CCN1CCN(c2cccc(Cl)c2)C1=O | 2.67% [at 42.5 µM] |  |
| O=C1CCCCCCCCCCCCCCCO1 | -0.908% |  |
| CCCCCc1ccc(Cl)cc1 | 6.19% |  |
| CC(C)(C)CC(C)(C)c1ccc(Nc2ccc(C(C)(C)CC(C)(C)C)cc2)cc1 | 1.07% [at 8.39 µM] |  |
| COc1cc(S(=O)(=O)O)c(C)cc1N=Nc1c(O)ccc2cc(S(=O)(=O)O)ccc12 |  | 15.4 µM (active) |
| c1cnccn1 | 0.073% |  |
| CCCCCCCC | -0.181% |  |
| CCCCCCCCCCC[C@@H](C[C@@H]1OC(=O)[C@H]1CCCCCC)OC(=O)[C@H](CC(C)C)NC=O | 12% [at 42.5 µM] |  |
| CC(CO)Oc1ccccc1 (stereo not given) | 8.52% |  |
| CC(C)NC[C@@H](O)COc1ccc(CC(N)=O)cc1 | 6.55% [at 42.5 µM] |  |
| O=[N+]([O-])c1ccc(O)cc1C(F)(F)F |  | 48.6 µM (active) |
